Compounds with a hit are over-represented: about 31% of the library has one in this group of screens.
CYP2C9 act: increases human cytochrome P450 2C9 activity. recombinant CYP2C9, luciferin-H conversion, luminescence; active compounds read high; factor 1 = untreated enzyme, 0 = blocked. activation factor at 5 µM. 96,000 compounds, 1.4% hits. AID 1024;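 active = activation factor of 2 or more for CYP2C9 at a 5 µM dose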;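 note: 0 = sulfaphenazole-blocked wells and 1 = vehicle-only wells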
CYP2C19 act: cytochrome P450 2C19 (human) activation; AID 1025; recombinant CYP2C19, luciferin-H EGE luminescence; active compounds read high; 0 = fully inhibited enzyme, 1 = untreated enzyme; 96,000 tested, under 10 active; P33261; activation factor at 5 µM;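 active = activation factor of at least 2 at 5 µM in the primary screen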;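 note: 0 = wells with 2.5 mM tranylcypromine and 1 = vehicle-only wells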
Target sequence (P33261 whole entry, looked up): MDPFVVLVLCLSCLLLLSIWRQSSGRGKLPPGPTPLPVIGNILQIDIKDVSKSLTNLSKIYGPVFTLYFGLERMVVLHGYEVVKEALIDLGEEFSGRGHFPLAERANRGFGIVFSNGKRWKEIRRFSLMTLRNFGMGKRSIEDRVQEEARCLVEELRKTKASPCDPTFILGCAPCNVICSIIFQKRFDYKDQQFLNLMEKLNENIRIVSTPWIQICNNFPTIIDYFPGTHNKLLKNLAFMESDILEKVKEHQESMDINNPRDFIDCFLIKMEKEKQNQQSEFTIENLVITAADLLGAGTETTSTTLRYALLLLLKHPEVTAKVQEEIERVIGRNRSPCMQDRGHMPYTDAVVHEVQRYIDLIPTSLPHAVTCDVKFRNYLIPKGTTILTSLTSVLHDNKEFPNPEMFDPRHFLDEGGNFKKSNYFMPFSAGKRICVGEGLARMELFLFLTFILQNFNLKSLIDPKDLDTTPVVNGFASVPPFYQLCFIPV
CYP2C9 inhib: blocks human cytochrome P450 2C9. P11712. CYP2C9 Supersomes, luciferin-H conversion, luminescence. inhibition, % at 5 µM. 96,000 compounds, 20% hits;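 active = blocking of liver enzyme CYP2C9 beyond about 50% at 5 µM, limit read from the data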
CYP2C19 inh: blocks human cytochrome P450 2C19; CYP2C19 Supersomes, luciferin-H EGE luminescence, 30 min; inhibition, % at 5 µM; 96,000 compounds, 21% hits;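 active = CYP2C19 inhibition above a set limit at 5 µM in the primary screen, cut at about 50% in these data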;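 note: plate controls were negative control wells for no effect and 2.5 mM tranylcypromine positive control for full effect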
Numbers without * were called inactive.

SMILES	CYP2C9 act	CYP2C19 act	CYP2C9 inhib	CYP2C19 inh
COc1cc(S(=O)(=O)Nc2ncccc2C)c(OC)cc1Cl	0.6	0.1	44.1	91.1*
Cc1[nH]c2ccccc2c1C(=O)CN1CCCCC1CCO (stereo unspecified)	0.7	0.8	31.6	17.5
COc1cccc(-c2ccc(C#N)c(OC(=O)c3c(Cl)cccc3Cl)n2)c1	0.5	0.9	50.6*	11.6
Fc1ccc(N2CCN(c3nc(-c4ccco4)cc(C(F)(F)F)n3)CC2)cc1	0.5	0.5	48.7	53.5*
N#CC(C(=O)NCCc1ccccc1)c1nc2ccccc2nc1N1CCOCC1 (stereo unspecified)	1.2	1.1	-17.4	-10.7
O=C(NCCc1ccccc1F)C1CCCN1S(=O)(=O)c1ccccc1 (stereo unspecified)	0.7	0.2	25.7	78.8*
COc1cc(C2N(c3ccc(Cl)c(Cl)c3)C(=O)C3CCCN32)cc(OC)c1OC (stereo unspecified)	1	0.8	-1.5	22.4
CS(=O)(=O)N(Cc1ccco1)CC(O)Cn1c2ccccc2c2ccccc21 (stereo unspecified)	0.4	0.4	59.0*	62.9*
CN(C)C(=O)c1ccccc1Sc1cc(Cl)ccc1Cl	1.1	0.2	-10.2	75.3*
Cc1cccc(N2CCN(C(=O)c3ccncc3)CC2C)c1 (stereo unspecified)	0.5	0	49.1	100.0*
Cc1nnc(NC(=O)Cc2ccc(OCc3c(C)noc3C)cc2)s1	0.8	1.1	17.6	-10.7
COC(=O)c1ccc2c(c1)SC1=C(CCCC1=O)N2	0.8	0.2	20.1	82.9*
CC(NC(=O)COC(=O)Cc1ccsc1)C1CC2CCC1C2 (stereo unspecified)	0.6	0.1	36.2	91.9*
COc1ccc(-n2c(SCC(=O)Nc3nccs3)nc3c(c2=O)SC(C)C3)cc1 (stereo unspecified)	0.8	1.1	24.7	-14.4
COc1cc(Cc2nc3ccc(S(=O)(=O)N4CCOCC4)cc3[nH]2)cc(OC)c1OC	0.9	0.9	6.8	5.3
Cc1ccc(Nc2nc(CSc3nnnn3C)cs2)cc1	2.8*	0.3	-177.1	70.0*
O=C(NCc1ccc(N2CCCC2=O)cc1)Nc1ccccc1	0.7	0.8	33.6	20.7
COc1cc(-c2nnc(SCC(=O)OC3CCCCC3)o2)cc(OC)c1OC	0.9	0.8	14.4	17.7
COc1ccc(-c2nn(CC(=O)N(C)C)c(=O)c3ccccc23)cc1	0.9	0.9	11.1	6.3
CC(C)CNC(=S)NNC(=O)c1csc2c1CCC(C)C2 (stereo unspecified)	0.9	0.5	5.8	52.2*
O=C(Nc1cccc2ncccc12)C12CC3CC(CC(C3)C1)C2	1.2	1	-24.3	-1.1
Cc1ccc(-c2cc(C(=O)Nc3ccc4c(c3)OCCO4)c3ccccc3n2)cc1	0.2	0.8	76.2*	23.2
O=C(NC(=S)Nc1cccc(Cl)c1N1CCCCC1)c1ccco1	0.6	0.9	36.5	6.5
CCN(CC)CCOC(=O)c1ccc(NC(=O)CCNC(=O)Cn2ccc3ccccc3c2=O)cc1	0.5	0.8	49.8	20.5
CSC1=NCCN1C(=O)Cc1cccs1	1	1	-1.5	2.0
SMILES	CYP2C9 act	CYP2C19 act	CYP2C9 inhib	CYP2C19 inh
COc1ccc(Nc2nnc(-c3ccc(N4CCOCC4)c([N+](=O)[O-])c3)c3ccccc23)cc1	0.5	0.8	53.4*	16.8
COC(=O)CCC/C=C1/SCC(NC(=O)c2ccccc2)C1=O (stereo unspecified)	0.7	1	25.7	3.8
Cc1ccc(S(=O)(=O)c2c(N)n(NC(=O)C3CC3)c3nc4ccccc4nc23)cc1	0.7	1.2	32.7	-16.0
CC1(C)CC(O)(CNCc2ccc3c(c2)OCO3)CCO1 (stereo unspecified)	0.7	0.8	34.1	15.4
CC1CCC/C(=C\Nc2ccccc2C(=O)O)C1=O (stereo unspecified)	1.1	1.1	-6.6	-7.4
c1ccc(OCCOc2ncnc3ccccc23)cc1	0.7	0.4	25.4	60.3*
COc1ccc(OC)c(C(=O)c2nc3c(n2O)CCCCC3)c1	0.5	0.7	51.1*	33.5
CC(=O)Nc1ccc(C(=O)CSc2ncn(-c3ccccc3)n2)cc1	0.3	0.3	74.9*	67.3*
CC(=O)C1=C(O)C(=O)N(CCc2c[nH]c3ccccc23)C1c1ccc(O)cc1 (stereo unspecified)	0.5	1.1	52.9*	-10.8
CS(=O)(=O)c1ccccc1-c1nc(-c2ccc(C(F)(F)F)cc2)no1	3.1*	1	-208.0	4.6
CCOC(=O)CCn1nc(-c2ccccc2)cc1N	0.9	0.3	9.8	65.8*
CC(=O)Nc1ccc(S(=O)(=O)N2CCCCC2c2cccnc2)cc1 (stereo unspecified)	0.8	0.8	17.2	15.7
Nc1nonc1-c1nc2ccccc2n1CC(=O)N/N=C\c1ccc(-c2ccc(Cl)cc2)o1	1	1.1	-1.0	-10.5
CCCc1cc(C(=O)Cc2ccc(F)cc2)c(O)cc1O	0	0	100.0*	98.4*
O=S(=O)(NC1CC2CCC1C2)c1ccc2c(c1)OCCO2 (stereo unspecified)	0.2	0	77.5*	96.9*
Cc1ccc2[nH]c(-c3ccccc3)c(CN3CCOCC3)c(=O)c2c1	1.2	1	-15.5	2.1
COc1cccc(C2CC(C(F)(F)F)n3nc(C(=O)NCc4cccnc4)cc3N2)c1 (stereo unspecified)	1.2	1.1	-24.0	-11.1
Clc1ccc(Cn2ncc3c(NCc4ccco4)ncnc32)c(Cl)c1	2.8*	0.8	-180.3	22.0
O=C(Nn1cnnc1)C1Cc2ccccc2CN1S(=O)(=O)c1ccc(F)cc1 (stereo unspecified)	0.8	0.6	16.8	36.6
COC(=O)Cn1cnc2c(C#N)c3n(c2c1=O)CCCC3	1	0.9	-2.3	6.0
O=C(COC(=O)CCCc1c[nH]c2ccccc12)Nc1ccc2c(c1)OCO2	0.8	0.3	21.5	72.6*
COc1ccc2cc(C)c3nnc(SCC(=O)Nc4nc(-c5ccccc5)cs4)n3c2c1	0.5	0.6	45.4	39.6
COc1ccnc(N=CNOCc2ccc(F)cc2Cl)c1C#N	0.9	0.6	9.6	38.8
C/C(=N\NS(=O)(=O)c1ccc(C)cc1)c1ccc(C)s1	1	1.1	1.7	-8.7
O=C(NC(Cc1ccccc1)C(=O)O)c1ccc(S(=O)(=O)N2CCCCC2)cc1 (stereo unspecified)	0.2	1	78.5*	4.2
SMILES	CYP2C9 act	CYP2C19 act	CYP2C9 inhib	CYP2C19 inh
COc1ccc(S(=O)(=O)Nc2cccc(NC(C)=O)c2)cc1	0.7	0	29.5	95.3*
Cc1ccc(S(=O)(=O)NC(CC(=O)n2nc(C)cc2C)c2ccccc2)cc1 (stereo unspecified)	0.1	0	94.2*	99.6*
O=C(c1ccco1)N1CCN(C(=O)C2CCN(S(=O)(=O)c3cccs3)CC2)CC1	1	1	-2.7	1.4
CCOC(=O)Cn1nc(C)n(-c2ccc(C(C)C)cc2)c1=O	0.8	0.9	18.7	11.4
Cc1cc(C)n(C(=O)COc2c(C)cccc2C)n1	0.9	0.5	9.8	45.6
CCNC(=O)CSc1nc2ccccc2c(=O)n1-c1cc(OC)ccc1OC	0.3	0.5	72.8*	49.4
COc1cc(NC(=O)C2CCCN2S(=O)(=O)c2cccc3cccnc23)cc(OC)c1OC (stereo unspecified)	0.2	1	83.3*	-0.7
BrC(=C\c1ccccc1)/C=N/N1CCN(c2ccccn2)CC1	1	0.8	-3.5	21.8
